The record followed here is PubChem BioAssay (NCATS).

The list shows a part of the results. Entries that show only a call come without a potency. Results filed as inconclusive are left out. The source made the active and inactive calls. Calls follow the shape of the dose curve; as a rule, active = well fitted cell-killing curve with a large enough effect; inconclusive = small, poorly fitted or top-dose-only effect, or effect the other way; inactive = flat fitted curve, though single readings scatter.
Potency is read from the fitted curve at half-maximal effect.

The test in a line: qHTS screen for small molecules that inhibit ELG1-dependent DNA repair: Hit Confirmation with MMS Viability (AID 624251).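 Also: viability read 16 h after compound addition; nearly all actives have a fitted effect of over 60% in size.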 Particulars: Cell viability with MMS; series mostly up to 46.1 µM. An excerpt:
Cancer cells divide rapidly compared to normal cells in the body. During cell division, cancer cells need to duplicate their genome by DNA replication. The failure of genome duplication leads to cancer cells' death. Therefore, inhibitors of DNA replication could specifically kill cancer cells. Based on this concept, many chemotherapeutic agents were developed and have been used to treat cancer patients. However, there are a limited number of agents available in the clinical setting, and some of those that do exist have low efficacy and severe side effects. Therefore, if we can find the compounds that effectively block DNA replication either by directly damaging DNA or by inhibiting other cellular mechanisms, the options for cancer treatment will be broadened. With this in mind, we developed a quantitative high-throughput ELG1-luciferase reporter gene assay. Small molecules that specifically block ELG1 function in response to DNA damage can be identified by monitoring the suppression of luciferase activity. Since ELG1 defines a pathway for repairing DNA damage, agents blocking ELG1 function can be used to sensitize cancer cells to chemotherapeutic agents whose mechanism of action involves the induction of DNA damage.
NIH Molecular Libraries Probe Production Network [MLPCN]
NIH Chemical Genomics Center [NCGC]
Assay Provider: Kyungjae Myung, NHGRI, NIH
ELG1-luc HEK293T cells will be seeded in 1536-well plates at a density of 2,000 cells/well. Approximately 5 hours after plating, compounds will be added to the plate by pin tool transfer and MMS will be added by FRD dispenser (final concentration of MMS = 10 µM). 16 hours following the addition of the compounds, cell viability will be measured using Cell Titer Glo.
Take `COc1ccc(NC(=O)C2CCC(CNc3c(N4CCCCC4)c(=O)c3=O)CC2)c(OC)c1` (stereo unspecified): the Potency entry was “inactive”.
For the compound `COc1ccc(CSc2nc(N3CCOCC3)c3c(c2C#N)CC(C)(C)OC3)cc1`, the Potency result was “inactive”.
In the case of `CC(=O)c1c(C)n(-c2ccc(C)cc2)c2ccc(O)cc12`, the Potency result is “inactive”.
`COc1ccccc1C(=O)Nc1ccc(C)c(S(=O)(=O)N2CCCCC2)c1`: the Potency entry is “inactive”.
To `COc1ccc(NC(=O)c2sc3nc(C)nc(N4CCN(c5ccccn5)CC4)c3c2C)c(OC)c1` belongs “inactive”; to `CS(=O)(=O)c1ccc2nc(NC(=O)C3CCCCC3)sc2c1`, “inactive”.
Regarding `Cc1cc2oc(=O)cc(CN3CCN(S(=O)(=O)c4cccs4)CC3)c2cc1C(C)C`, the Potency is 22.3 µM (active).
As for `Cc1ccccc1NC(=O)CSc1nc2ccc(Nc3nc(N4CCOCC4)nc(N4CCOCC4)n3)cc2s1`, the Potency result is “inactive”.
Turning to `CCOC(=O)c1cccc(NC(=O)C2CCN(c3ncnc4c3nc3n4CCCCC3)CC2)c1`, the Potency entry was “inactive”.
Turning to `Cc1ccc(C)c(S(=O)(=O)N2CCN(c3ncnc4sccc34)CC2)c1`, the Potency is 2.5 µM (active).
Take `COc1ccc(NS(=O)(=O)c2ccc(Oc3c(C#N)cccc3C#N)cc2)cc1`: the Potency is 4.45 µM (active).
As for `COc1ccc(-c2nn(-c3ccccc3)cc2/C=C\C(=O)N2CCOCC2)cc1[N+](=O)[O-]`, the Potency entry was “inactive”.
`COc1ccc(S(=O)(=O)Nc2ccc3oc(C)c(C(C)=O)c3c2)cc1`: the Potency is 3.97 µM (active).
On to `Cc1ccc(N(Cc2ccc(C(=O)Nc3ccccc3C(=O)NCc3ccco3)cc2)S(C)(=O)=O)cc1C`, for which the Potency entry was “inactive”.
As to `Clc1ccc2nc(-c3ccccc3)nc(C(Cl)Cl)c2c1`, the Potency was 3.97 µM (active).
Turning to `COc1ccc(CNc2ncnc3ccccc23)cc1`, the Potency is 2.23 µM (active).
For the compound `CCc1ccc(N(CC)c2ncnc3nc[nH]c23)cc1`, the Potency entry is “inactive”.
Consider `NC(=O)c1sc2nc3c(c(-c4ccccc4)c2c1N)CCC3`, for which the Potency entry is “inactive”.
In the case of `CC(C)(CNC(=O)c1ccc(Cl)c(S(=O)(=O)N2CCc3ccccc3C2)c1)N1CCOCC1`, the Potency was 1.99 µM (active).
Turning to `Cc1ccc(Nc2nc(N3CCOCC3)nc(N3CCOCC3)n2)cc1Cl`, the Potency result was “inactive”.
Take `CC12CCC(C(=O)N3CCN(c4ncccn4)CC3)(c3nc4ccccc4nc31)C2(C)C` (stereo unspecified): the Potency entry is “inactive”.
In the case of `Nc1nnc(SCC(=O)Nc2ccc3nc(SCC(=O)Nc4ccccc4)sc3c2)s1`, the Potency was 5.6 µM (active).
Turning to `CN(C)c1ccnc2sc3c(=O)n(Cc4ccccc4)cnc3c12`, the Potency entry was “inactive”.
To `OCCCNc1nccc(-c2cc(Nc3cccc(Cl)c3)ncn2)n1` belongs 2.5 µM (active); to `COc1ccc(NC(C)=O)cc1NC(=O)CN1CCN(C2c3ccccc3-c3ccccc32)CC1`, “inactive”.
As to `O=C(C1CCCN(S(=O)(=O)c2ccccc2)C1)N1CCN(c2ccc(F)cc2)CC1` (stereo unspecified), the Potency is 3.97 µM (active).
